Bioassay records: PubChem BioAssay, National Center for Advancing Translational Sciences (NCATS)
CHX counter – Cycloheximide Counterscreen for Small Molecule Inhibitors of Shiga Toxin; cell reporter, cycloheximide protein synthesis inhibition counterscreen; max response, %; 12% of 300,000 active; in the data active means max response mostly above about 13%, no sharp cut-off; inactive means mostly below about 14%; further: read at 38.3 µM for the half of the compounds with a filed dose
NS1 function inh – qHTS Assay for Inhibitors of Influenza NS1 Protein Function; Potency, µM (highest dose often 46.1 µM); 0.4% of 270,000 active; AID 2326, 2010; calls by dose curve; further: actives are rising curves; nearly all actives have a fitted effect of over 50% in size
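Read-out: OD600 growth recovery of NS1-expressing budding yeast. Cells grown overnight at 30C in -URA glucose medium, washed, resuspended and diluted 1:100 in 2% galactose assay medium, pH 6.0. Same strain lacking NS1 served as positive control.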
Shiga toxin inh – A qHTS for Small Molecule Inhibitors of Shiga Toxin; Vero cells, Shiga toxin protein synthesis inhibition reporter; inhibition, % at 38.7 µM; 9.2% of 290,000 active; AID 2315, 2010; in the data active means inhibition mostly above about 28%, no sharp cut-off; inactive means mostly below about 43%
Pf growth 48h – Primary qHTS for delayed death inhibitors of the malarial parasite plastid, 48 hour incubation | Potency, µM (doses to about 28.7 µM), usual class: inhibitors | 5.9% of 310,000 active | P. falciparum luciferase growth in erythrocytes, 48 h
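Parasite viability was followed by luminescence of a genomically integrated firefly luciferase. Cultures held 0.1% parasitemia at 2% hematocrit (final), incubated under 5% CO2 at 37 C.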
Pf growth 96h – Primary qHTS for delayed death inhibitors of the malarial parasite plastid, 96 hour incubation; AID 504834, 2011; Potency, µM (titrated, usually from 28.7 µM), actives largely listed as inhibitors; P. falciparum luciferase reporter growth, 96 h; 6.9% of 320,000 active
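Plates of compound plus infected erythrocytes (2% hematocrit, 0.05% parasitemia final) incubate 96 hours, 37 C, 5% CO2. Detection reagent added; reduced luminescence from the parasites' luciferase reporter flags inhibition.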
Numbers stand for hits; 0 = inactive; ? = inconclusive; - = no result given; [ ] = another dose, or the depositor's remark. Most compounds without a hit are left out; they make up all but 21% or so of the library. Unless noted, the call rests on the fitted dose curve; in most records, active means well fitted inhibition curve with a large enough effect; inconclusive means small, poorly fitted or top-dose-only effect, or another doubt; inactive means no such curve, though single readings can be large or run the other way.

SMILES	CHX counter	NS1 function inh	Shiga toxin inh	Pf growth 48h	Pf growth 96h
COc1ccccc1Cn1c(=S)[nH]c2cc(C(=O)NCc3cccnc3)ccc2c1=O	0	-	0	?	8.3µM
COc1ccc(Cl)cc1NC(=O)c1c(NCc2sccc2C)sc2c1CCCC2	0	-	0	-	-
CCOCc1nnc(NC(=O)c2c(-c3ccccc3)noc2C)s1	0	0	0	0	0
COc1cccc(NC(=O)c2cnsn2)c1	44.0	0	139.5	-	0
O=C(Nc1cccc(O)c1)c1ccc(C(F)(F)F)cc1	30	0	69	0	0
Cc1cc(C)c2c(SC(C)C)nc(N)nc2n1	0	0	0	0	0
O=C1OCCC1N(C(=O)C1CC1)c1cccc(Cl)c1 (stereo unspecified)	0	-	0	-	-
COc1cc(C(=O)Oc2ccccc2/C=N/NC(=O)c2ccc(C)cc2)cc(OC)c1OC	87.2	0	118.0	?	?
CCCC(C(=O)NCc1ccco1)N(Cc1ccco1)C(=O)CNS(=O)(=O)c1ccccc1 (stereo unspecified)	0	0	0	0	?
Cc1cccc(NC(=O)Cn2c(=O)n(Cc3ccco3)c(=N)c3c4c(sc32)COC(C)(C)C4)c1	0	0	0	-	8.28µM
COc1ccc(CCNc2oc(COc3ccccc3)nc2C#N)cc1	0	0	0	0	?
O=S(=O)(Nc1cccc(-c2ccc(N3CCCCCC3)nn2)c1)c1ccccc1Cl	34	0	58	0	?
Cc1ccc(S(=O)(=O)Nc2ccc(C(=O)N3CCN(c4ccccc4O)CC3)cc2)cc1[N+](=O)[O-]	-	-	-	15µM	0
CC(C)CCN1CCN(Cc2ccc(N3CCNC3=O)cc2)CC1CCO (stereo unspecified)	0	0	0	0	?
COc1ccc(-n2ncc3c(=O)n(CC(=O)NC(C)C)cnc32)cc1	0	0	0	0	7.4µM
CCNC(=O)NC(=O)CSc1ccc(S(=O)(=O)N2CCCCC2)cn1	-	-	-	?	5.2µM
O=C(NCCc1ccccn1)c1nc(Cn2cc(Br)cn2)no1	0	0	0	0	0
CSc1nc(=S)n(-c2ccccc2)c(C)c1C(C)=O	0	0	0	0	0
CCOC(=O)c1c(C)nc(-c2ccccc2)nc1NC(=O)CC	24.1	?	70.3	0	?
COc1ccc(CNC(=O)CN(C(=O)c2cc3sccc3n2C)C2CCCC2)cc1	0	0	0	0	?
COc1ccc(S(=O)(=O)Nc2nc3ccccc3s2)cc1OC	0	0	0	0	-
C=CCN1CCN(C(=O)c2cc3c(s2)CCCC3)CC1	15.1	0	0	0	0
CCCCC(=O)Nc1ccc(C(=O)N2CCC(C(=O)OCC)CC2)cc1	0	0	0	-	?
Cc1ccc(-n2c(SCc3ccc(C#N)cc3)nnc2-c2ccccn2)cc1	0	0	0	?	10.4µM
CCOc1ccc(Nc2oc(-c3ccco3)nc2C#N)cc1	33.1	0	0	0	?
SMILES	CHX counter	NS1 function inh	Shiga toxin inh	Pf growth 48h	Pf growth 96h
CCCc1ccc(Oc2cc(NN3CCCCC3)c([N+](=O)[O-])cc2[N+](=O)[O-])cc1	0	0	0	0	0
COc1ccc(-n2nc(C(=O)NCC(=O)Nc3cc(OC)ccc3OC)c3ccccc3c2=O)cc1	0	0	0	3.3µM	?
Clc1ccc(-n2ncc3c(NCCN4CCOCC4)ncnc32)cc1	43	0[9.22 µM]	121	0	0
Cc1cccc(CNC(=O)c2ccc3c(c2)N(C)CCS3)c1	0	0	0	0	0
COc1cc(/C=C2/C(=N)N3N=C(C(C)C)SC3=NC2=O)ccc1OS(=O)(=O)c1ccccc1	8.7	0	0	0	0
COC(=O)c1c(NC(C)=O)sc(C(=O)Nc2ccccc2F)c1C	0	0	0	0	0
CC(=O)Nc1sc(N/N=C\c2ccccc2Cl)nc1-c1cccs1	73	0	82	?	?
CC1=C(C(=O)Nc2ccc(C)cc2)C(c2ccco2)NC(=O)N1 (stereo unspecified)	0	0	0	0	?
c1ccc(CNn2nnnc2-c2ccccc2)cc1	0	0	0	0	0
COc1ccccc1N(CC(O)Cn1c2ccccc2c2ccccc21)S(=O)(=O)c1ccccc1 (stereo unspecified)	0	?	0	12µM	10µM
Cc1ccc(NC(=S)NCc2ccc3c(c2)OCO3)cc1C	0	0	0	0	0
Cc1ccc(C)c(S(=O)(=O)N2CCN(C(=O)CCCc3c[nH]c4ccccc34)CC2)c1	-	-	-	14.7µM	?
Cc1ccc(C)c(/C(=N\N=C(N)N)C2CC2)c1	-	0	-	-	-
O=C(N/N=C/c1ccccn1)c1cc(-c2ccccc2Cl)n[nH]1	35.3	-	95.2	?	?
Cc1ccc(OCc2cc(C(=O)N3CCN(C4CCCCC4)CC3)no2)cc1C	52	0	65	?	0
O=C(NC(Cc1ccccc1)C(=O)NCCc1ccccn1)c1ccccc1 (stereo unspecified)	0	0	0	0	?
COc1ccc2cc(C(=O)c3ccccc3)c(=O)oc2c1	45	0	94	0	0
CCOc1ccc(/C=N/Nc2cc(N3CCOCC3)nc(C)n2)c(O)c1	0	0	0	0	6.6µM
Cc1cc2cc(OCc3ccccc3)ccc2n1C	25	0	31	0	?
Cc1onc(-c2ccccc2Cl)c1C(=O)NCCn1c(C)cc2ccccc21	0	?	0	13µM	10µM
C#CCOCCOCCOCCNc1nc(N2CCN(C(=O)[C@H]([C@@H](C)O)n3cc(CCCCN)nn3)CC2)nc(N2CCN(C(=O)[C@H](CCCCN)n3cc(CCCC)nn3)CC2)n1	-	-	-	?	0
CCOC(=O)c1c(-c2ccc(C)cc2)csc1NC(=O)C1CCCO1 (stereo unspecified)	0	0	0	?	9.3µM
O=C(/C=C/c1cccs1)Nc1cccnc1	75	0	124	0	4.7µM
CSc1ncccc1C(=O)NC(C)CCc1ccccc1 (stereo unspecified)	0	0	0	0	0
COc1cccc(-c2nc3ccc(C(=O)NC(C)Cc4cccnc4)cc3o2)c1 (stereo unspecified)	29.2	0	28.0	0	0
SMILES	CHX counter	NS1 function inh	Shiga toxin inh	Pf growth 48h	Pf growth 96h
C/C(CC(=O)NC1CCCCC1)=N\NC(=O)Cc1ccc(-c2ccccc2)cc1	0	-	0	0	?
Cc1ccc(NC(=O)c2nsc(Cl)c2Cl)cc1	56	0	70	0	0
CCCN1Cc2cccc(C(=O)Nc3ccc(N4CCN(CC)CC4)cc3)c2C1=O	-	0	-	-	-
COc1ccc([C@]23Cc4cc(C#N)ccc4C(O2)c2c(cc(C)n(-c4ccccc4)c2=O)O3)cc1	0	0	0	?	?
O=C(O)c1cc(N=Cc2c(O)c3ccccc3oc2=O)ccc1O	0	0	0	0	0
O=c1cccccc1NN=C1CCCCCC1	23	0	82	0	0
Cc1sc(NC(=O)c2ccco2)c(CN2CCN(Cc3ccccc3)CC2)c1C	0	-	0	9.3µM	?
CCNC(=O)NC(=O)C(C)On1nnc2ccc(S(=O)(=O)N(CC)CC)cc21 (stereo unspecified)	0	0	0	0	0
CN(Cc1cn(C)nc1-c1ccccc1F)C1CCOC1 (stereo unspecified)	0	0	0	0	0
O=C(CCS(=O)(=O)c1ccccc1)N(CCCN1CCOCC1)c1nc2ccc(F)cc2s1	-	-	-	0	0
C=CCCN(C1CCCC1)S(=O)(=O)c1ccccc1Br	0	0	0	?	14.7µM
Cc1ccc(CSc2nnnn2C)cc1	0	0	0	0	0
CCS(=O)(=O)n1nc(-c2ccc(Cl)cc2)nc1SC	62	0	87	0	0
